# According to the supplement of paper PMC8728848:
# This is one part of a sample in which the strongest signals are shown more often than they occur.
# System: Neu5Ac(a2-6)GalNAc(b1-4)GlcNAc
# Assay: glycan array binding signal (z-score within array); higher = stronger binding
# Conditions: glycan notation: IUPAC condensed, linker removed
# How it was run: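 The binding signal is a Z-score computed within each array and averaged over linkers. Arrays of the same protein sequence at different concentrations or buffers were also averaged together. Data originate from 3228 arrays in the Consortium for Functional Glycomics database, kept only where the protein sequence was available.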
row,Substance,glycan array binding signal (z-score)
1,Actinohivin (Actinomycete K97),-0.197
2,Epa22,-0.394
3,LcI (Legionella pneumophila),-0.669
